About 83,000 compounds went through this panel and 20% of them were active in at least one assay; those are over-represented in the sample as a whole.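 The test compound was applied at a single concentration to cells in 96-well plates for 48 hours, and percent growth was recorded.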 Values without a mark were called inactive. Active and inactive are the calls of the source. How the source made its calls: active means growth percent below 10; inactive means the rest.
Assays:
Experiment in all cases: NCI-60 one-dose screen, 48 h (100 = growth as untreated, 0 = no growth, -100 = all killed)
Conditions in all cases: 10 µM unless noted
NCI-H23 lung = tested on: NCI-H23 lung
NCI-H226 lung = tested on: NCI-H226 lung
NCI-H322M lung = tested on: NCI-H322M lung
HOP-62 NSCLC = tested on: HOP-62 NSCLC
NCI-H460 lung = tested on: NCI-H460 lung
HOP-92 NSCLC = tested on: HOP-92 NSCLC
NCI-H522 lung = tested on: NCI-H522 lung
A549/ATCC NSCLC = tested on: A549/ATCC NSCLC
786-0 renal = tested on: 786-0 renal
COLO 205 colon = tested on: COLO 205 colon

Compound	growth (NCI-H23 lung)	growth (NCI-H226 lung)	growth (NCI-H322M lung)	growth (HOP-62 NSCLC)	growth (NCI-H460 lung)	growth (HOP-92 NSCLC)	growth (NCI-H522 lung)	growth (A549/ATCC NSCLC)	growth (786-0 renal)	growth (COLO 205 colon)
COc1cc(/C=C2\CN(S(=O)(=O)c3ccc(C)cc3)C/C(=C\c3cc(CN4CCCC4)c(O)c(OC)c3)C2=O)cc(CN2CCCC2)c1O	-53.5% (active)	31.9%	10.8%	4.13% (active)	-67.4% (active)	-16.7% (active)	-36.2% (active)	21.2%	-74.7% (active)	-49.4% (active)
N#C/C(Sc1nc2sc3c(c2c(=O)n1Cc1ccccc1)CCCC3)=C1/SC=C(c2ccc(Cl)cc2)N1c1ccccc1	86.6%	106%	84.5%	78.8%	90.6%	68.6%	89.7%	100%	87.4%	104%
Cc1nc2c(c(-c3ccccc3)n1)Cc1c(ccc3ccccc13)O2	97.8%	82.2%	148%	90.9%	98.1%	81.9%	100%	96%	98.7%	100%
O=C1Nc2ccccc2/C1=C/c1cccn1CCCCCCn1c2ccccc2c(=O)c2ccccc21	73.6%	72.7%	97.9%	63.2%	90.7%	56.4%	66%	87.9%	103%	50.5%
O=C(Nc1ccc2[nH]ncc2c1)c1csc(Nc2ccccc2)n1	47.3%	67.2%	46.5%	50.7%	11.9%	77.9%	17.5%	40.7%	38.9%	33.2%
C=C(c1ccc(OC)c(/C=C/C(=O)c2cc(OC)c(OC)c(OC)c2)c1)c1cc(OC)c(OC)c(OC)c1	-33.2% (active)	-38% (active)	17.9%	11.5%	-30.6% (active)	40.2%	-19.3% (active)	9.3% (active)	-64.3% (active)	-13.6% (active)
Nc1ncc(-c2ccc3ncnc(N4CCc5cc(F)c(Cl)cc54)c3c2)cc1C(F)(F)F	47.6%	28.3%	19.8%	33.1%	28.2%	10.1%	20.3%	21.4%	15.8%	41.8%
CC/C(=C(/c1ccc(Cl)cc1)c1ccc(OCCN2CCCC2)cc1)c1ccccc1	62%	93.9%	93.4%	99%	12.3%	57.5%	83%	43.5%	43.6%	-25.3% (active)
COC(=O)c1nc(-c2ccccc2)oc1S(=O)(=O)N1CCN(c2ccc(OC)cc2)CC1	89.1%	91.5%	91.1%	94.5%	98.5%	60%	48.3%	95.9%	60.9%	61.7%
COc1cc(-c2c(-c3ccccc3)c[nH]c2C(=O)NCCCO)c(OC)c2c1OCO2	96.3%	95%	95.9%	98.2%	110%	97%	93.9%	103%	102%	114%
Cc1cc(C(=O)Nc2cc(Nc3ncccc3-c3ncnc4nc[nH]c34)ccc2F)cc(C(C)(C)C#N)c1	19.1%	39.9%	56.6%	48.5%	33.4%	-13.4% (active)	53.7%	48.7%	63.5%	13.3%
